This is a sample that favours compounds with a hit; in the whole collection about 6.7% have one here.
Pf Dd2 inh: P. falciparum Dd2 growth inhibitors, primary screen, SYBR Green fluorescence, single dose replicates; activity change, % at 10 µM; 72 h; stronger effect = lower value; actives 2.3% (n = 94,000); AID 1159554, 2015; in the data active = activity change below about -80%; inconclusive = no clear call, values can overlap the other calls
C diff HTS: C. difficile growth inhibitors, primary screen, HTS. Clostridium difficile clinical isolate growth, OD600, 24 h; stronger effect = lower value. growth activity, negative = inhibition, % at 16 µg/mL (by protocol). actives 0.25% (n = 86,000);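 active = mean growth activity at or below -80% and every replicate also at or below -80%; inconclusive = mean at or below -80% but some replicate above -80%; inactive = mean growth activity above -80%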;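 note: 0% = DMSO wells and -100% = levofloxacin 16 µg/mL wells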
T cruzi growth-1: T. cruzi intracellular proliferation inhibitors, primary screen, cell-based, beta-gal Tulahuen parasites, NIH3T3 host, luminescence | AID 624255, 2012 | inhibition, % at 8.34 µM | T. cruzi beta-gal in NIH3T3, GalScreen luminescence, 90 h | actives 5.9% (n = 77,000);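 active = mean inhibition above about 93%, with at least 55% of replicates each passing it, limit read from the data, passing the limit was not always enough; inconclusive = only one of those two conditions holds; inactive = neither condition holds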
T cruzi growth-2: T. cruzi intracellular proliferation inhibitors, confirmation, cell-based, NIH3T3 host, beta-gal parasite, luminescence, cherry-pick; shares compounds with T cruzi growth-1; T. cruzi beta-gal in NIH3T3, GalScreen luminescence, 90 h; inhibition, % at 8.35 µM; actives 72% (n = 5,600); AID 651739, 2012;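 active = mean replicate inhibition above about 95% and at least 55% of replicates individually reaching it, limit read from the data; inconclusive = only one of the two criteria is met; inactive = neither criterion is met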
T cruzi growth-3: inhibitors of intracellular T. cruzi replication, confirmation, NIH3T3 host cells, beta-gal parasites, cherry-pick, set 2; shares compounds with T cruzi growth-1; T. cruzi beta-gal in NIH3T3, GalScreen luminescence, 90 h; inhibition, % at 2.09 µM; actives 21% (n = 5,600);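 active = mean inhibition above about 95%, with at least 55% of replicates also reaching it, limit read from the data; inconclusive = meets just one of the two conditions; inactive = meets neither condition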;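 note: plate controls were neutral control median for no effect and positive control median for full effect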
3T3 cytotox: cytotoxicity in mouse NIH/3T3 fibroblasts, confirmation, cytotoxicity control for T. cruzi proliferation inhibitor project, cell-based, cherry-pick, single point; actives 14% (n = 5,600); AID 651742, 2012; NIH/3T3 viability, CellTiter-Glo ATP luminescence, 90 h; shares compounds with T cruzi growth-1; cytotoxicity (signal decrease), % at 8.35 µM;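 active = mean signal decrease across replicates above about 35% based on untreated-well scatter, with enough replicates individually passing, limit read from the data; inconclusive = no rule stated though some were filed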;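 note: 0% = median of neutral control wells and 100% = median of positive control wells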
3T3 cytotox 2: NIH/3T3 fibroblast cytotoxicity, confirmation, cytotoxicity control, cell-based, cherry-pick, single point, set 2; inhibition, % at 24.9 µM; AID 651744, 2012; NIH/3T3 viability, CellTiter-Glo ATP luminescence, 90 h; shares compounds with T cruzi growth-1; actives 56% (n = 5,600);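 active = mean loss of cell viability signal at or above a set limit, and enough replicates individually reaching it; inconclusive = meets only the mean limit or only the replicate share; inactive = meets neither condition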;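 note: 0% = median of neutral control wells and 100% = median of positive control wells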
Starred values were filed as active, the others as inactive; ! = a repeat was not active.

`COc1cccc(CN(C)C[C@H]2OCc3ccccc3-c3c(n(C)c4ccccc34)C(=O)N([C@H](C)CO)C[C@@H]2C)c1` gave Pf Dd2 inh -80 and C diff HTS 11.
For C[C@H]1CCCCO[C@@H](CN(C)S(=O)(=O)c2ccccc2)[C@@H](C)CN([C@@H](C)CO)C(=O)c2cc(NS(=O)(=O)c3ccc(F)cc3)ccc2O1 the results were Pf Dd2 inh -84*, C diff HTS -16, T cruzi growth-1 101*, T cruzi growth-2 107*, T cruzi growth-3 64, 3T3 cytotox -5 and 3T3 cytotox 2 12.
Screening C[C@H]1CN([C@@H](C)CO)S(=O)(=O)c2ccc(C3=CCCC3)cc2O[C@@H]1CN(C)C(=O)C1CCCCC1 returned Pf Dd2 inh -24, C diff HTS -10, T cruzi growth-1 105*!, T cruzi growth-2 102*!, T cruzi growth-3 71, 3T3 cytotox -6 and 3T3 cytotox 2 57*!.
Screening COC(=O)C[C@H]1C[C@@H]2c3cc(NS(=O)(=O)c4ccc(OC)cc4)ccc3O[C@@H]2[C@@H](CO)O1 returned Pf Dd2 inh -10, C diff HTS -2 and T cruzi growth-1 -3.
C[C@@H]1CCCCO[C@@H](CN(C)S(=O)(=O)c2ccccc2)[C@@H](C)CN([C@@H](C)CO)C(=O)c2cc(NS(=O)(=O)c3ccccc3)ccc2O1 was read as Pf Dd2 inh -30 and T cruzi growth-1 -16.
For Cc1noc(C)c1S(=O)(=O)Nc1ccc2c(c1)C(=O)N([C@@H](C)CO)C[C@@H](C)[C@@H](CN(C)S(=O)(=O)c1ccc(F)cc1)O2 the results were Pf Dd2 inh 32, C diff HTS -7 and T cruzi growth-1 -6.
`CCC(=O)Nc1ccc2c(c1)C(=O)N(C)[C@H]1CC[C@H](CC(=O)Nc3ccc(C(C)C)cc3)O[C@@H]1CO2` gave Pf Dd2 inh 4, C diff HTS -5 and T cruzi growth-1 40.
Screening C[C@@H]1CCCCO[C@@H](CN(C)C(=O)c2ccccc2)[C@H](C)CN([C@@H](C)CO)C(=O)c2cc(NC(=O)Nc3ccc(C(F)(F)F)cc3)ccc2O1 returned Pf Dd2 inh -16, C diff HTS 3, T cruzi growth-1 102*, T cruzi growth-2 105*, T cruzi growth-3 108*, 3T3 cytotox -8 and 3T3 cytotox 2 -6.
`C[C@H](CO)N1C[C@H](C)[C@H](CN(C)Cc2ccc(C(=O)Nc3ccccc3N)cc2)Oc2ccc(NC(=O)c3ccncc3)cc2CC1=O` gave Pf Dd2 inh -49, C diff HTS 0 and T cruzi growth-1 74.
Screening COc1ccc(CN(C)C[C@H]2Oc3ccc(NC(=O)Nc4ccccc4)cc3CC(=O)N([C@@H](C)CO)C[C@@H]2C)cc1 returned Pf Dd2 inh -16, C diff HTS -4 and T cruzi growth-1 26.
Screening Cc1ccc(-c2ccc3c(c2)O[C@@H](CN(C)C(=O)Nc2ccccc2)[C@@H](C)CN([C@H](C)CO)S3(=O)=O)cc1 returned Pf Dd2 inh -38 and C diff HTS 2.
Screening COc1cccc(S(=O)(=O)N2CCCCN3[C@H](CO)[C@H](c4ccc(C#CC(C)C)cc4)[C@@H]3C2)c1 returned Pf Dd2 inh -11, C diff HTS -1 and T cruzi growth-1 88.
`COc1ccccc1-c1ccccc1[C@H]1[C@H](C#N)N(C(=O)C2CC2)[C@H]1CO` gave Pf Dd2 inh 22 and C diff HTS -10.
C/C=C/c1ccc2c(c1)O[C@H](CN(C)Cc1ccncc1)[C@@H](C)CN([C@H](C)CO)S2(=O)=O was read as Pf Dd2 inh 0, C diff HTS -5, T cruzi growth-1 108*, T cruzi growth-2 97*, T cruzi growth-3 inconclusive, 3T3 cytotox 45* and 3T3 cytotox 2 74*.
Screening C[C@H](CO)N1C[C@H](C)[C@H](CN(C)S(=O)(=O)c2ccc(F)cc2)OCCCC[C@H](C)Oc2ccc(NC(=O)Nc3ccc(C(F)(F)F)cc3)cc2C1=O returned Pf Dd2 inh -31 and T cruzi growth-1 93.
C[C@H](CO)N1C[C@H](C)[C@@H](CN(C)Cc2cncnc2)Oc2ncc(C#Cc3ccccn3)cc2C1=O was read as Pf Dd2 inh 10, C diff HTS -1, T cruzi growth-1 inconclusive, T cruzi growth-2 103*, T cruzi growth-3 46, 3T3 cytotox -1 and 3T3 cytotox 2 9.
C[C@@H]1CN([C@@H](C)CO)C(=O)c2cc(NS(=O)(=O)c3cn(C)cn3)ccc2O[C@@H](C)CCCCO[C@@H]1CN(C)C(=O)C1CCCCC1 was read as Pf Dd2 inh 13, C diff HTS 3 and T cruzi growth-1 28.
For C[C@H](CO)N1C[C@H](C)[C@H](CN(C)Cc2ccc(C(=O)O)cc2)Oc2ncc(C#CCN(C)C)cc2C1=O the results were Pf Dd2 inh 30, C diff HTS 2 and T cruzi growth-1 79.
`C[C@H]1CN([C@@H](C)CO)S(=O)(=O)c2ccc(C3=CCCC3)cc2O[C@H]1CN(C)C(=O)C1CCC1` gave Pf Dd2 inh -38, C diff HTS -6 and T cruzi growth-1 52.
For C[C@H]1CN([C@@H](C)CO)C(=O)CCCn2cc(nn2)CO[C@H]1CN(C)C(=O)Nc1ccccc1C(F)(F)F the results were Pf Dd2 inh -32, C diff HTS -4 and T cruzi growth-1 -15.
`CC(C)CC#Cc1cnc2c(c1)C(=O)N([C@H](C)CO)C[C@@H](C)[C@H](CN(C)Cc1cccc(F)c1)O2` gave Pf Dd2 inh -52, C diff HTS -2, T cruzi growth-1 103*, T cruzi growth-2 106*, T cruzi growth-3 46, 3T3 cytotox 24 and 3T3 cytotox 2 102*.
`COc1cccc(CNC(=O)[C@H]2[C@H](CO)[C@H]3Cn4c(ccc(-c5ccncc5)c4=O)[C@@H]2N3C(C)=O)c1` gave Pf Dd2 inh 5, C diff HTS 1 and T cruzi growth-1 -18.
CN1c2ccc(-c3cccc(C#N)c3)cc2[C@H]2[C@H](CCN2S(=O)(=O)c2ccccc2)[C@@H]1CO was read as Pf Dd2 inh -19, C diff HTS 5 and T cruzi growth-1 94.
C[C@@H]1CCCCO[C@@H](CN(C)Cc2ccc3c(c2)OCO3)[C@@H](C)CN([C@H](C)CO)C(=O)c2cc(NS(=O)(=O)c3ccc(Cl)cc3)ccc2O1 was read as Pf Dd2 inh -8 and T cruzi growth-1 90.

High-throughput results from PubChem BioAssay.
